Measured values taken from PubChem BioAssay AID1508625 (Wald Lab, School of Medicine, Case Western Reserve …, 2021).

Experiment: enhancers of NK cell killing of ovarian tumor cells, primary screen, imaging, OVCAR3, primary NK cells, calcein-AM imaging (AID 1508625);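 further: compound given to NK cells 16 h before adding targets at 1.5 to 1 ratio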
Conditions: OVCAR3 lysis by primary NK cells, at 5 µM; z-score: measured here: robust Z-score, single-point normalisation

| SMILES | corrected activity, negative = more killing [%] | z-score |
| --- | --- | --- |
| CN1C(=O)c2ccccc2C(C(=O)NCCCN2CCCCCC2)C1c1cccs1 (stereo not given) | -5.67 | -1.41 |
| O=[N+]([O-])c1ccc(Nc2ncnc3ccccc23)cc1 | -1.89 | -1.01 |
| O=C(Oc1ccccc1C(=S)N1CCOCC1)c1ccc(Br)cc1 | -4.68 | -1.45 |
| CCN(C(=O)c1cc2cc3ccc(OC)cc3nc2o1)c1cccc(C(F)(F)F)c1 | -3.66 | -0.898 |
| Cc1cc(Br)c(O)c(C=NCCNC(=O)c2nonc2N)c1 | 0.42 | 0.173 |
| CN(Cc1ccccc1)Cc1c(O)ccc2c(=O)c(Oc3ccccc3Br)c(C(F)(F)F)oc12 | 2.2 | 0.682 |
| N#Cc1c(NC(=O)c2ccc(Cl)c(S(=O)(=O)N3CCOCC3)c2)sc2c1CCCC2 | -5.49 | -1.95 |
| Cc1ccc(S(=O)(=O)NN=Cc2ccc(I)cc2)cc1 | -2.58 | -0.82 |
| O=C(C=Cc1ccc([N+](=O)[O-])cc1)NC(=S)NN1CCOCC1 | -5.28 | -1.68 |
| COc1ccc2cc3cc(C(=O)N(C)c4cc(C)ccc4C)oc3nc2c1 | -6.86 | -1.68 |
| COc1ccc(C2Nc3ccccc3NC3=C2C(=O)CC(c2ccco2)C3)cc1 (stereo not given) | -2.08 | -0.853 |
| COc1ccc(OC)c(CN2CCN(Cc3ccccc3[N+](=O)[O-])CC2)c1 | -3.74 | -1.67 |
| CCN1CCN(C(=O)c2oc3ccc(S(=O)(=O)N4CCCCCC4)cc3c2C)CC1 | -6.41 | -1.6 |
| CC(C)NCCOCCOc1cccc(Br)c1 | -3.24 | -1.21 |
| Cc1cc(C)cc(NC(=O)c2ccccc2OCC(=O)N2CCc3ccccc32)c1 | -2.33 | -1.3 |
| CCOC(=O)c1c(NC(=O)c2ccccc2F)sc(C(=O)Nc2cccc(Cl)c2)c1C | -1.46 | -0.517 |
| O=C(O)c1ccc(S(=O)(=O)c2ccc3c(c2)C(=O)N(CC2CCCO2)C3=O)cc1 (stereo not given) | 0.388 | 0.146 |
| Cc1ccc(C(=O)Nc2cccc3c2C(=O)c2ccccc2C3=O)o1 | -2.82 | -1.16 |
| O=C(CNC(=O)OCc1ccccc1)Oc1cc2oc(=O)c3c(c2cc1Cl)CCC3 | -2.23 | -0.829 |
| CC(C)NC(=O)CCNC(=O)Cn1cnc2sc3c(c2c1=O)CCCC3 | -6.97 | -2.22 |

| SMILES | corrected activity, negative = more killing [%] | z-score |
| --- | --- | --- |
| COc1ccc(CNC(=O)CCN2C(=O)C3C4C=CC(CC4)C3C2=O)cc1 (stereo not given) | -5.25 | -1.67 |
| CS(=O)(=O)N(CC(=O)N1CCOCC1)c1ccc2c(c1)OCCO2 | -1.8 | -1 |
| COC(=O)c1ccc(C)c(NC(=O)c2ccc(C3SCC(=O)N3Cc3ccccc3)cc2)c1 (stereo not given) | -5.82 | -2.22 |
| CSCCOC(=O)C1=C(C)NC(=O)NC1c1cccc([N+](=O)[O-])c1 (stereo not given) | 0.214 | 0.0664 |
| Cc1ccc2c(C)nc(SCc3ccc(Cl)cc3)nc2c1 | -2.17 | -0.674 |
| CCOC(=O)c1ccc(N=c2oc3ccccc3cc2C(=O)Nc2ccccc2)cc1 | 2.85 | 1.01 |
| CCCn1cnc2sc(C(=O)Nc3ccc(Oc4ccc5c(c4)C(=O)N(c4ccc6c(c4)OCO6)C5=O)cc3)c(C)c2c1=O | -4.94 | -1.8 |
| COc1ccc(OC)c(NC(=O)c2cc3cccc(OC)c3oc2=O)c1 | -3.03 | -1.31 |
| O=C(c1ccc2c(=O)n(-c3ccc(F)cc3)c(=S)[nH]c2c1)N1CCc2ccccc2C1 | -0.906 | -0.288 |
| Cc1ccc(C(=O)CC2(O)C(=O)N(C(C)C)c3ccccc32)c(C)c1 (stereo not given) | -3.79 | -1.13 |
| CCOc1cccc(-c2cc(C(=O)O)c3ccccc3n2)c1 | -4.28 | -1.76 |
| COc1ccc(C)cc1NC(=O)c1oc(=O)c2ccccc2c1-c1ccccc1 | -11.3 | -2.78 |
| COc1ccccc1CNC(=O)C1CCN(S(=O)(=O)c2cccc3nonc23)CC1 | -5.24 | -1.49 |
| Cc1ccc(S(=O)(=O)NCc2cc(-c3nn(C)c(=O)c4ccccc34)ccc2C)cc1 | -2.25 | -0.924 |
| CC(C)c1ccc(NC(=O)c2cc(S(=O)(=O)N3CCN(c4ccccc4)CC3)ccc2F)cc1 | -8.98 | -2.42 |
| NC(C(=O)O)C(O)c1cccc([N+](=O)[O-])c1 (stereo not given) | -0.723 | -0.224 |
| COc1ccc(OCCCN2CCc3ccccc3C2)cc1 | -4.65 | -2.58 |
| CCOc1ccc(C2C(=C(O)c3ccc(Cl)cc3)C(=O)C(=O)N2c2nc3ccccc3s2)cc1 (stereo not given) | -4.47 | -1.71 |
| COC(=O)c1ccc(COC(=O)c2cc(=O)[nH]c3ccccc23)cc1 | -1.5 | -0.835 |
| Cc1ccccc1C(=O)Nc1ccc(C(=O)O)cc1NC(=O)c1ccccc1C | -0.368 | -0.197 |
